Measured values reported in ChEMBL document CHEMBL1961873, “Compounds: GSK PKIS; Assays: Nanosyn kinase panel” (2012).

Tests used:
[1] = test system: Epidermal growth factor receptor (Homo sapiens), P00533 [T790M]; conditions: at 1 µM
[2] = test system: Epidermal growth factor receptor (Homo sapiens), P00533 [L858R,T790M]; conditions: at 0.1 µM
[3] = test system: Epidermal growth factor receptor (Homo sapiens), P00533 [L858R,T790M]; conditions: at 1 µM
[4] = target: Ephrin type-A receptor 2 (Homo sapiens) (UniProt P29317); conditions: at 0.1 µM
[5] = target: Ephrin type-A receptor 2 (Homo sapiens) (UniProt P29317); conditions: at 1 µM
[6] = target: T1, Ephrin type-A receptor 3 (Homo sapiens) (UniProt P29320); conditions: at 0.1 µM
T1 sequence (whole entry): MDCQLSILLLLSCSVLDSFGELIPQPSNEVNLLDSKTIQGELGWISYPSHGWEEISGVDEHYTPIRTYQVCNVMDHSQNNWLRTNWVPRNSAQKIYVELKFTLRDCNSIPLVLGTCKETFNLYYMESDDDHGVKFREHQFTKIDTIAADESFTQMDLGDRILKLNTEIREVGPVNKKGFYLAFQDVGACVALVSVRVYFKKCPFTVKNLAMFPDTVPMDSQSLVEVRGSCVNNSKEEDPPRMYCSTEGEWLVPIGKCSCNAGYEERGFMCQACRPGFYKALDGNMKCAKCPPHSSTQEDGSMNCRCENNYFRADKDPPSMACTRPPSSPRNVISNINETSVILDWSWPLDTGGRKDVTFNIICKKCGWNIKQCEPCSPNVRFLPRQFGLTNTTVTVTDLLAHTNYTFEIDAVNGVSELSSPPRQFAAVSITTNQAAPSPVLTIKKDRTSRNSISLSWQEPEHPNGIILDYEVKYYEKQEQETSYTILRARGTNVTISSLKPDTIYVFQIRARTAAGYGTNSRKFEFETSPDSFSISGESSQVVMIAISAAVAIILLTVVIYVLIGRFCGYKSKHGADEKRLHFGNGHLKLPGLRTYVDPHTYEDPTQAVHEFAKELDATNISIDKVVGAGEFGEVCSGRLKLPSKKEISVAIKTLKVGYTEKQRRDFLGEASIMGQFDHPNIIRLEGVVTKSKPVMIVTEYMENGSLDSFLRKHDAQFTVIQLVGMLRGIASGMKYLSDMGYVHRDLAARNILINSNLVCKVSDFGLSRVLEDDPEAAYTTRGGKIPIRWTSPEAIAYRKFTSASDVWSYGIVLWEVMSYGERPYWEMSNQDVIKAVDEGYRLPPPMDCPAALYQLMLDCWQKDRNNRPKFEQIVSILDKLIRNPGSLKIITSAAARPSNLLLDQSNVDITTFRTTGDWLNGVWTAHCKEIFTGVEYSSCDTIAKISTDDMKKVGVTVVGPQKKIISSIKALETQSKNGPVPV

[7] = target: T1, Ephrin type-A receptor 3 (Homo sapiens); conditions: at 1 µM
[8] = target: Ephrin type-A receptor 4 (Homo sapiens) (UniProt P54764); conditions: at 0.1 µM
[9] = target: Ephrin type-A receptor 4 (Homo sapiens) (UniProt P54764); conditions: at 1 µM
[10] = target: T2, Ephrin type-B receptor 2 (Homo sapiens) (UniProt P29323); conditions: at 0.1 µM
T2 sequence (whole entry): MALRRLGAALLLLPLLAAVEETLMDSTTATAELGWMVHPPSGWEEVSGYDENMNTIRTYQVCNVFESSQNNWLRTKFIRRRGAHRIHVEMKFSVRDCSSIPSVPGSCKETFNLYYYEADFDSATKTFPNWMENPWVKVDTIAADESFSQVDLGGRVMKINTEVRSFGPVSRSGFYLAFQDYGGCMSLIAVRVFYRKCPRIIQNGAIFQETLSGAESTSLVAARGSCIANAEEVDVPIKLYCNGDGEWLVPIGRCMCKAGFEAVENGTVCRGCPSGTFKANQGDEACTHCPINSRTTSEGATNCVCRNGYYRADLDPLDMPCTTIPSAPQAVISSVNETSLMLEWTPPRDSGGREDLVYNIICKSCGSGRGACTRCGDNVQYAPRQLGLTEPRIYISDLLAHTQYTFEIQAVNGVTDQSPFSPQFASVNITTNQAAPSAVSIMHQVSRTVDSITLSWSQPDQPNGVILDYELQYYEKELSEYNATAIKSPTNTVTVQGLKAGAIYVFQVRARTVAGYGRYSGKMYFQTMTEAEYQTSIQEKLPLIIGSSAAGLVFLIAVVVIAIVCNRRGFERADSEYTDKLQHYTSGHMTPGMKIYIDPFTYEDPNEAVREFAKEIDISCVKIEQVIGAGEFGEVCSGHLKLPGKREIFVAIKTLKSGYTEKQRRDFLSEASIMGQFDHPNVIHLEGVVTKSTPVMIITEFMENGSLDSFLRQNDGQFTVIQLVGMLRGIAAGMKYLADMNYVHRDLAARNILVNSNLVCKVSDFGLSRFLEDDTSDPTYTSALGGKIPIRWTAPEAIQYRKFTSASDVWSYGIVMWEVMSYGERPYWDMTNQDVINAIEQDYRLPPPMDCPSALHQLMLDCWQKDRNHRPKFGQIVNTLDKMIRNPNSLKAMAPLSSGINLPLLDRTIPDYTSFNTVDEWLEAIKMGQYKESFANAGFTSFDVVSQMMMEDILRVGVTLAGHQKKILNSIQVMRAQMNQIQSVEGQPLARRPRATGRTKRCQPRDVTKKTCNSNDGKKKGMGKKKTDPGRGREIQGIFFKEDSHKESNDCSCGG

[11] = target: T2, Ephrin type-B receptor 2 (Homo sapiens); conditions: at 1 µM
[12] = target: T3, Ephrin type-B receptor 3 (Homo sapiens) (UniProt P54753); conditions: at 0.1 µM
T3 sequence (whole entry): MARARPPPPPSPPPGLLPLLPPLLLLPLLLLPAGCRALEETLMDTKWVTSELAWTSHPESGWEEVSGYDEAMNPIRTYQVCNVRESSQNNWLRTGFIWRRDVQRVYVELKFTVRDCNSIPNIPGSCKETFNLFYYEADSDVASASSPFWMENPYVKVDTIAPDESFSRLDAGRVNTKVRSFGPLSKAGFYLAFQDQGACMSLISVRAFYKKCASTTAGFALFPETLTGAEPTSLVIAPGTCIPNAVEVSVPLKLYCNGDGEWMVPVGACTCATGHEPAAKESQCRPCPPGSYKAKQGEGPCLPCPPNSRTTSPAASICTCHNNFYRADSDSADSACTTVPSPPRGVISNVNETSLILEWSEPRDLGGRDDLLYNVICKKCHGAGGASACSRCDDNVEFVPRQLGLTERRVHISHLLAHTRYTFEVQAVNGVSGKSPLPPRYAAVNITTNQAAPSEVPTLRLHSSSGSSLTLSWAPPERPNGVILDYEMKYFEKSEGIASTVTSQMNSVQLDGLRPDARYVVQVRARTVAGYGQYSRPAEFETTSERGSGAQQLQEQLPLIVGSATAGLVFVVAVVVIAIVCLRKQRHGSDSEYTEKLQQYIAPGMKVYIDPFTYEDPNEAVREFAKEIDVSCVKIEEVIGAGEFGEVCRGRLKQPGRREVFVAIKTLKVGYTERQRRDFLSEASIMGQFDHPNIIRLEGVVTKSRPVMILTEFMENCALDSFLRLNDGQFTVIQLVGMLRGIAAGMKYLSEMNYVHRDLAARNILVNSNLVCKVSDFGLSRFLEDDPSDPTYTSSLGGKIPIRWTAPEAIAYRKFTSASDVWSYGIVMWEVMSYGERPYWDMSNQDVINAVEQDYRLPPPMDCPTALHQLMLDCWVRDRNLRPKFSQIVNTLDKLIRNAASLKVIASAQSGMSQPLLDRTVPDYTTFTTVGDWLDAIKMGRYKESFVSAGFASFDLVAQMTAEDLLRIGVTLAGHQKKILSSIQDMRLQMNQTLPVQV

[13] = target: T3, Ephrin type-B receptor 3 (Homo sapiens); conditions: at 1 µM
[14] = target: T4, Ephrin type-B receptor 4 (Homo sapiens) (UniProt P54760); conditions: at 0.1 µM
T4 sequence (whole entry): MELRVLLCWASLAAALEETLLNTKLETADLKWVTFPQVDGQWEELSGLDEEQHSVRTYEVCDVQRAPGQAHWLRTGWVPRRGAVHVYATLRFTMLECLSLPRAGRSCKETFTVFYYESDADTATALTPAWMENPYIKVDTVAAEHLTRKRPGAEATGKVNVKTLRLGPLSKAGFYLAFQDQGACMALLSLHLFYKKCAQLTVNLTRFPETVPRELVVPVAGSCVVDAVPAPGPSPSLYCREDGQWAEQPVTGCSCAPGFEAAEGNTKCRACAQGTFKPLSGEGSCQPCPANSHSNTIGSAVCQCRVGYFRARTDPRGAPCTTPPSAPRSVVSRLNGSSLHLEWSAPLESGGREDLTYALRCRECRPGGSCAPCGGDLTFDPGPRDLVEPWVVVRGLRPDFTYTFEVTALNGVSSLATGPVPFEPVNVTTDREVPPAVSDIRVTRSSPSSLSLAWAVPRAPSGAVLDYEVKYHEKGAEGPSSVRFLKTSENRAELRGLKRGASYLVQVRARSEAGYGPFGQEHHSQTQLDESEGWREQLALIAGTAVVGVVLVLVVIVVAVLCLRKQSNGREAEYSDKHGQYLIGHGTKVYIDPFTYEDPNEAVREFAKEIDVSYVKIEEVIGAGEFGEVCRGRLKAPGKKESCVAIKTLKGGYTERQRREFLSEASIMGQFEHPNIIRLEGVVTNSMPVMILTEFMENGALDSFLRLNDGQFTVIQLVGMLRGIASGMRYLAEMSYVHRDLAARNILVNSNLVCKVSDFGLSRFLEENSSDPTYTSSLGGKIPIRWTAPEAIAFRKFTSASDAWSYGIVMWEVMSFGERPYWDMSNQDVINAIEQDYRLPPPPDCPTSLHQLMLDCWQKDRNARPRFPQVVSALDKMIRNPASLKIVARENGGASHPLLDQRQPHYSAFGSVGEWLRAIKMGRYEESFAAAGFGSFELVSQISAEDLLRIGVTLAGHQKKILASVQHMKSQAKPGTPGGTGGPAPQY

[15] = target: T4, Ephrin type-B receptor 4 (Homo sapiens); conditions: at 1 µM
[16] = target: Receptor tyrosine-protein kinase erbB-2 (Homo sapiens) (UniProt P04626); conditions: at 0.1 µM
[17] = target: Receptor tyrosine-protein kinase erbB-2 (Homo sapiens) (UniProt P04626); conditions: at 1 µM
[18] = target: Receptor tyrosine-protein kinase erbB-4 (Homo sapiens) (UniProt Q15303); conditions: at 0.1 µM
[19] = target: Receptor tyrosine-protein kinase erbB-4 (Homo sapiens) (UniProt Q15303); conditions: at 1 µM
[20] = target: Tyrosine-protein kinase Fer (Homo sapiens) (UniProt P16591); conditions: at 0.1 µM;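 also: reported figures are averaged percent inhibition of FER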

Receptor tyrosine-protein kinase erbB-4 (Homo sapiens), sequence (Q15303 whole entry): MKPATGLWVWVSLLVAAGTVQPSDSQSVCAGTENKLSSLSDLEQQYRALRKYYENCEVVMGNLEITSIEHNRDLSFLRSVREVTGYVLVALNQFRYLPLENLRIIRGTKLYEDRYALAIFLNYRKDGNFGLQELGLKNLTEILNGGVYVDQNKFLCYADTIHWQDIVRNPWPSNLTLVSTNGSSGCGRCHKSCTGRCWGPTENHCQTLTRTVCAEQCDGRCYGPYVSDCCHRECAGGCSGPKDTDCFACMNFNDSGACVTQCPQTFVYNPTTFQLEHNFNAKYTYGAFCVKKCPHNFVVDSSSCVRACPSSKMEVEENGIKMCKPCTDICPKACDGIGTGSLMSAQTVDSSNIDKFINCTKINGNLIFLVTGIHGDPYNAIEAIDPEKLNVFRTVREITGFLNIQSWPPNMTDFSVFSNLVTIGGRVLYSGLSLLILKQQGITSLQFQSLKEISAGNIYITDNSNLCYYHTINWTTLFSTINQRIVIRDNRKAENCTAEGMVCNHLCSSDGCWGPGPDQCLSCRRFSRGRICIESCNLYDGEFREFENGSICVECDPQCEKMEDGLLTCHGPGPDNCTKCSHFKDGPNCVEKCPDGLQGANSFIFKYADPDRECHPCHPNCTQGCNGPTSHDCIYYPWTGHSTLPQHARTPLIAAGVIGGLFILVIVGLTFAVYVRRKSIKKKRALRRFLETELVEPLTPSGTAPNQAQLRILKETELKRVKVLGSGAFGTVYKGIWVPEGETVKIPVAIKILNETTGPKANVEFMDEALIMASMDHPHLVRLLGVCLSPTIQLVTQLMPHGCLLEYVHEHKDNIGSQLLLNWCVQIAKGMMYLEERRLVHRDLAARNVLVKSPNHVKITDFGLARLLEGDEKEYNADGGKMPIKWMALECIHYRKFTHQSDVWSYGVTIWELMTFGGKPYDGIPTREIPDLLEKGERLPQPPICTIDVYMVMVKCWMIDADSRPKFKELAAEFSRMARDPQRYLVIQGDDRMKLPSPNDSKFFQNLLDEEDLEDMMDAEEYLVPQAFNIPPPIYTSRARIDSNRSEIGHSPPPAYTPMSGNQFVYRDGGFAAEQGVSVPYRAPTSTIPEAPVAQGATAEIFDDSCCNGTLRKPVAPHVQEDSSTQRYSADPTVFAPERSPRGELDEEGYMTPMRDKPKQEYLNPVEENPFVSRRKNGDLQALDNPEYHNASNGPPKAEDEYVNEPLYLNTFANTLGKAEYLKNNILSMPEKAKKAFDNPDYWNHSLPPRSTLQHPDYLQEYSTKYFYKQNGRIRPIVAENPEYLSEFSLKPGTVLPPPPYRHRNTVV
Ephrin type-A receptor 4 (Homo sapiens), sequence (P54764 whole entry): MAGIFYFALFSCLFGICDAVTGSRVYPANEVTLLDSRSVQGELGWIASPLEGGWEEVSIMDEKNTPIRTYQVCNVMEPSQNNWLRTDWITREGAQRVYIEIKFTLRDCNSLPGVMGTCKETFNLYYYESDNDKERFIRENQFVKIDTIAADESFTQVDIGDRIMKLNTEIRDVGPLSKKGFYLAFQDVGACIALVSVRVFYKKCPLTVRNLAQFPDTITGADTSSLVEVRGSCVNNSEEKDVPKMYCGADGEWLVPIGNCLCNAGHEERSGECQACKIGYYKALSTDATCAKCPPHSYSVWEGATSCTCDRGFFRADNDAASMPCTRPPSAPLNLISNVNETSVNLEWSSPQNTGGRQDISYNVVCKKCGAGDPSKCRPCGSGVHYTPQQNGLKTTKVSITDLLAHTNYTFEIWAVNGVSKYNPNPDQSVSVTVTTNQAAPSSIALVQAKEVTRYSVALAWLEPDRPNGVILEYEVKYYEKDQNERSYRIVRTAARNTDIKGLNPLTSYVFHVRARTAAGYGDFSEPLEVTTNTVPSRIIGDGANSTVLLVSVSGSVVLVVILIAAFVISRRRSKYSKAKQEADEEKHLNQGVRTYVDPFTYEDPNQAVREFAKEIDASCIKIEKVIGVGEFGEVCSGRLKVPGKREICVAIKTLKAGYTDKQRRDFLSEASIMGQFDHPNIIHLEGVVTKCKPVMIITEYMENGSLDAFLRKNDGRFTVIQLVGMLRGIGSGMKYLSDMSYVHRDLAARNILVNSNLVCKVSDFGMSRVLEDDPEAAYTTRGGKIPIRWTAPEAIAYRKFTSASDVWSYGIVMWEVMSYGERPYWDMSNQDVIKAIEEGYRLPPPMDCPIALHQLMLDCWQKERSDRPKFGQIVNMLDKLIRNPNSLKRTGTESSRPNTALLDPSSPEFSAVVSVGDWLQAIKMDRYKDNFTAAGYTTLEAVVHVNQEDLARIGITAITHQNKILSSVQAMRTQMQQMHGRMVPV
Receptor tyrosine-protein kinase erbB-2 (Homo sapiens), sequence (P04626 whole entry): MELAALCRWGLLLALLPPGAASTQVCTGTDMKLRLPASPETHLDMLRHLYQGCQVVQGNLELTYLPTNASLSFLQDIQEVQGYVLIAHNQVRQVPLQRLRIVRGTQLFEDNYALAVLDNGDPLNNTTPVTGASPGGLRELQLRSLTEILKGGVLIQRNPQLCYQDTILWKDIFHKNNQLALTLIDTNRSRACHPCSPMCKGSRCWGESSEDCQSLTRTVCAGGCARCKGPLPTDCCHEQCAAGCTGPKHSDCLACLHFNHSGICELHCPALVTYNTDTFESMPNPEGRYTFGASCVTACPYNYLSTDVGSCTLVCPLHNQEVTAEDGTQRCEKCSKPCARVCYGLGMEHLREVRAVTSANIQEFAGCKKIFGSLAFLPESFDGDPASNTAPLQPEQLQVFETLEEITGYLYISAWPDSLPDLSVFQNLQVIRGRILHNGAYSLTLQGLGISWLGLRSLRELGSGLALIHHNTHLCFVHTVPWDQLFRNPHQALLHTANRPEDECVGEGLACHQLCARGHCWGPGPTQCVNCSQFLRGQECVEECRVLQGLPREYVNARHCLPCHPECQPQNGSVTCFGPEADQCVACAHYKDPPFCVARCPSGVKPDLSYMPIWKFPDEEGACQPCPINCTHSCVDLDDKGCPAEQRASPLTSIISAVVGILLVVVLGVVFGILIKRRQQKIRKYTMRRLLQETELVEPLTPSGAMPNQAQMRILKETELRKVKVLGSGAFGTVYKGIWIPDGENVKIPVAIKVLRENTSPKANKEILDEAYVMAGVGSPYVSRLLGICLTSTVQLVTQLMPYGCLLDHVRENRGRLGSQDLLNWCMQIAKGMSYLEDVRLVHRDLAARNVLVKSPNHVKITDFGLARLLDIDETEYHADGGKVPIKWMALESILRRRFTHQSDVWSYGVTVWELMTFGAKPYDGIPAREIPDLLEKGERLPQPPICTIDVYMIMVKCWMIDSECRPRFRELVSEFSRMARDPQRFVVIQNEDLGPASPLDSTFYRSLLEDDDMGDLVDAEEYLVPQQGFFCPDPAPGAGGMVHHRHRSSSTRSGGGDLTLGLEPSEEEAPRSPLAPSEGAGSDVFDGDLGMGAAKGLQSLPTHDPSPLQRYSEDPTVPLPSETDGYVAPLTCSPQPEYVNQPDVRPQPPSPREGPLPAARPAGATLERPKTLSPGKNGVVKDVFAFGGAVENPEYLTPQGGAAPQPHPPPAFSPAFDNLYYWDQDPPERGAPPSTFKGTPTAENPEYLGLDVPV
Epidermal growth factor receptor (Homo sapiens), P00533 [T790M], sequence (P00533 whole entry T790M): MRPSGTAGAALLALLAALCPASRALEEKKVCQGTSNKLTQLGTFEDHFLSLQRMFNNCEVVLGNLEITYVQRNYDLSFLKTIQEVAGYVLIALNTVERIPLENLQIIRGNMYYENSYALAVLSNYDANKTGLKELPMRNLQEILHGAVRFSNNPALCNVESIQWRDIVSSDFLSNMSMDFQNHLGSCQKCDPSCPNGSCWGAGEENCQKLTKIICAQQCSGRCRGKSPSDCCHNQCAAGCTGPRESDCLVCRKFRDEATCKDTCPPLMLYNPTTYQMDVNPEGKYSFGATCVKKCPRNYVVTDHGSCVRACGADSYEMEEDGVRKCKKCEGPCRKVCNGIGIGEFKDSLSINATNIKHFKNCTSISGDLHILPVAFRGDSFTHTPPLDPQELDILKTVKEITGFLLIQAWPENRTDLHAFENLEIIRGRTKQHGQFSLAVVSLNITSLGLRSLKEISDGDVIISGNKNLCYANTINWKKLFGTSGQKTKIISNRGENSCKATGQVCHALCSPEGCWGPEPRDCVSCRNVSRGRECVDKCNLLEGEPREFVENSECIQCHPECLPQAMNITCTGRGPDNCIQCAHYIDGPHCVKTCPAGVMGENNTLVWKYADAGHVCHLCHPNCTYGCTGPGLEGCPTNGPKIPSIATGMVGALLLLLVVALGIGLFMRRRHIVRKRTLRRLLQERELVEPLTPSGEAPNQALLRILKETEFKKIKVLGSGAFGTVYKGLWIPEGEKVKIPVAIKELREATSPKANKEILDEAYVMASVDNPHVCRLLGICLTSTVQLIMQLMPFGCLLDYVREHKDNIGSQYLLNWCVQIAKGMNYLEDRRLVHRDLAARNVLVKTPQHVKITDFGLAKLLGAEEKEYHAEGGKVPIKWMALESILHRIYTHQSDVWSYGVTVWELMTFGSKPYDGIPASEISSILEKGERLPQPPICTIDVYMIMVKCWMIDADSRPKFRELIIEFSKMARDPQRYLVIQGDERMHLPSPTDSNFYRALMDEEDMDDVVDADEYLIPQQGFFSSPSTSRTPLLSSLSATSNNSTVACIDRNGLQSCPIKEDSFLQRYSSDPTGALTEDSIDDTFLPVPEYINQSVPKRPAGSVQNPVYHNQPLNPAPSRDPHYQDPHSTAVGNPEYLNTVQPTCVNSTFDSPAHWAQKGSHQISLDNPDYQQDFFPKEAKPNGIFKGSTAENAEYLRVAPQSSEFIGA

Row | Compound | inhibition [1] [%] | inhibition [2] [%] | inhibition [3] [%] | inhibition [4] [%] | inhibition [5] [%] | inhibition [6] [%] | inhibition [7] [%] | inhibition [8] [%] | inhibition [9] [%] | inhibition [10] [%] | inhibition [11] [%] | inhibition [12] [%] | inhibition [13] [%] | inhibition [14] [%] | inhibition [15] [%] | inhibition [16] [%] | inhibition [17] [%] | inhibition [18] [%] | inhibition [19] [%] | inhibition [20] [%]
1 | CNC(=O)c1ncccc1Nc1nc(Nc2cc3c(cc2OC)CCCN3C(=O)CN(C)C)nc2[nH]ccc12 | 54.4 | 43.7 | 80.5 | 0.62 | 0.22 | 5.44 | 5.06 | 7.88 | 7.89 | 8.66 | 9.33 | 4.77 | -0.74 | 1.64 | 2.22 | 3.4 | 3.24 | 10.7 | 20.2 | 71.3
2 | O=C1Nc2ccccc2/C1=C1\CCc2cc(O)ccc21 | 2.73 | 1.8 | 4.76 | 2.66 | 2 | 6.06 | 4.39 | 7.97 | 3.3 | 3.53 | 9.85 | 7.65 | 3.73 | 1.66 | 2.84 | 0.88 | -3.46 | 8.95 | 13.7 | 7
3 | CC1=C(C(=O)Nc2ccc3[nH]nc(C)c3c2)C(c2ccc(C(F)(F)F)cc2)CC(=O)N1 (stereo not given) | -0.09 | 3.65 | -0.97 | 2.9 | 2.18 | 2.71 | 2.28 | 5.51 | 5.67 | 5.5 | 3.69 | 5.28 | 2.84 | 1.98 | 4.06 | 0.35 | 0.13 | 9.2 | 16 | 1.26
4 | NC(=O)c1ccc2c(-c3ccnc(NCCCO)n3)c(-c3ccc(F)cc3)nn2c1 | 2.72 | 4.41 | 6.91 | 2.54 | 7.54 | 5.24 | 7.21 | 11.8 | 29.7 | 9.21 | 40.3 | 4.52 | 4.65 | 4.6 | 11.4 | 2.1 | 3.13 | 16.8 | 39 | 6.31
5 | CC1=C(C(=O)Nc2ccc3[nH]ncc3c2)C(c2ccc(F)cc2)N=C(c2ccc(C(F)(F)F)nc2)N1 (stereo not given) | 0.81 | 4.44 | -0.48 | -1.16 | -0.31 | 3.49 | 3.54 | 5.75 | 6.21 | 8.47 | 8.11 | 3.81 | 2.31 | 1.15 | 2.78 | 1.68 | 3.01 | 7.98 | 11.7 | 0.93
6 | N#Cc1cccc(Nc2ncc(-c3ccccc3)o2)c1 | 3.24 | 0.29 | 3.37 | 1.14 | 0.54 | 2.39 | 1.84 | 6.35 | 8.39 | 2.84 | 0.63 | 3.66 | 1.53 | 0.33 | 0.44 | 2.68 | 4.17 | 6.42 | 9.11 | 1.76
